PubChem BioAssay
Where “and” joins values, the source holds several entries; their conditions need not be identical. Equal entries are not always repeated.

test: probe aNog binding to arrayed compounds – biochemical, biotinylated probe, 635/667 nm fluorescence, primary screen (AID 1115); details: small-molecule microarray, higher = more signal;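 note: probe is biotinylated aNog protein used at 0.15 µg/mL for 1 h at 4 C; z-score combines 667 nm fluorescence of each spot with its signal to noise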

For `CC(CO)N1C(=O)[C@@H]2C3C(=O)OCCC=C[C@H]3OC23C=CCN(CCN2CCOCC2)C(=O)[C@@H]13` (some centres undefined), which composite z-score is on record?
The composite z-score was 0.199 and -0.0161.

For `COC(=O)C1=C(C)N(Cc2ccccc2)C2=C(C(C)=O)[C@H](c3ccccc3)[C@@](O)(C(=O)OC)C(=O)N2[C@@H]1c1ccccc1`, which composite z-score is on record?
Its composite z-score is -0.205 and -0.342.

For `CC(C)=NOC[C@@H](O)COCc1ccco1`, which composite z-score is on record?
The composite z-score was -0.342.

With `C[C@@H]1CC[C@H]2C(=O)NC[C@@H](O)CN2[C@H]1c1ccc(Br)cc1` as the compound, how does the composite z-score read?
Its composite z-score is 0.0014 and -0.194.

With `CCOC(=O)[C@@H]1CC2O[C@]23C[C@@H]1C(=O)N1CCC[C@@H]1[C@H]3O[Si](C)(C)C(C)(C)C` (some centres undefined) as the compound, how does the composite z-score read?
Its composite z-score is -0.321 and -0.134.

Which composite z-score does the source give for `C[N+](C)(C)CCCCNC(=O)[C@H]1C[C@H]2C(=O)N[C@@H](CCCC[N+](C)(C)C)C(=O)N2[C@H]1c1ccc(O)cc1` here?
Its composite z-score is 0.0416 and -0.7.

For `CC(C)[Si]1(C(C)C)OCc2cc(CCCc3cc4c(c(CCc5ccccc5)n3)[Si](C(C)C)(C(C)C)OC4)nc(CCc3ccccc3)c21`, which composite z-score is on record?
The composite z-score was -0.139 and -0.0168.

With `COC(=O)C1=C(C)N(Cc2ccccc2)C2=C3C(=O)N(c4ccccc4)C(=O)[C@@H]3[C@@](O)(C(=O)OC)C(=O)N2[C@@H]1c1ccccc1` as the compound, how does the composite z-score read?
The composite z-score was 0.0954 and -0.43.

For `CO[C@H]1COC(=O)CC=C[C@H](C)[C@H](OC)COC(=O)[C@@H](C)COC(=O)CC=C[C@@H]1C`, which composite z-score is on record?
The composite z-score was -0.194 and -0.176.

With `C=CCN(C(=O)C1N(c2ccc(CCO)cc2)C(=O)C2C(C(=O)O)C3C=CC21O3)c1ccc(OC)cc1` (centres undefined) as the compound, how does the composite z-score read?
The composite z-score was -0.172 and 0.0343.

With `COC(=O)[C@@]1(Cc2ccc(F)cc2)[C@H]2c3cc(C(=O)N4CCCC4)n(Cc4c(CO)[nH]cc(C)c4=O)c3C[C@H]2CN1C(=O)c1ccccc1` as the compound, how does the composite z-score read?
Its composite z-score is 2.71 and 1.27.

With `CC(CO)N1C(=O)[C@@H]2C3C(=O)OCCC=C[C@H]3OC23C=CCN(c2ccc(Cl)cc2)C(=O)[C@@H]13` (some centres undefined) as the compound, how does the composite z-score read?
The composite z-score was 0.0473 and 0.61.

With `C=CCN(CCCC)C(=O)C(c1cccs1)N(C(=O)/C=C\C(=O)O)c1c(Cl)cccc1CO` (centres undefined) as the compound, how does the composite z-score read?
Its composite z-score is -0.0173 and -0.0409.

For `CCOC(=O)C[C@H]1[C@H](OC(=O)c2ccccc2-c2ccccc2)[C@@H](NC(=O)c2ccccc2)c2cc(OCCCO)ccc2N1C(=O)c1ccc2ccccc2n1`, which composite z-score is on record?
The composite z-score was -0.122 and 0.386.

For `C=CCN(C(=O)C1N(c2c(Cl)cccc2CO)C(=O)C2C(C(=O)O)C3C=CC21O3)C(C)(C)C` (centres undefined), which composite z-score is on record?
Its composite z-score is 0.793 and -0.124.

For `C#CCCCON=C1C[C@@H](O)[C@@H](O)[C@@H]2[C@@H]3C(=O)N(C4CCCCC4)C(=O)[C@@H]3CC[C@H]12`, which composite z-score is on record?
Its composite z-score is -0.134.

With `C=CCN(CCCC)C(=O)C1N(c2ccc(CCO)cc2)C(=O)C2C(C(=O)O)C3C=CC21O3` (centres undefined) as the compound, how does the composite z-score read?
Its composite z-score is -0.265 and -0.565.

With `C=CCN(C(=O)C1N(c2c(Cl)cccc2CO)C(=O)C2C(C(=O)O)C3C=CC21O3)c1ccc(OC)cc1` (centres undefined) as the compound, how does the composite z-score read?
The composite z-score was -0.218 and -0.24.

With `CON(C)C(=O)c1nnc2c3ccccc3n(S(=O)(=O)c3ccc(C)cc3)c2n1` as the compound, how does the composite z-score read?
Its composite z-score is -0.373 and 0.0369.

With `CCCC[C@@H]1CN2[C@H](c3ccc(Br)cc3)[C@@H](C)CC[C@H]2C(=O)O1` as the compound, how does the composite z-score read?
Its composite z-score is 0.153 and 0.0051.

Which composite z-score does the source give for `C=CCN(CCCCC)C(=O)C1N(c2ccc(CCO)cc2)C(=O)C2C(C(=O)O)C3C=CC21O3` (centres undefined) here?
The composite z-score was -0.387 and -0.332.

Which composite z-score does the source give for `C=CCN(Cc1ccccc1)C(=O)C1N(C(C)(C)CO)C(=O)C2C(C(=O)O)C3C=CC21O3` (centres undefined) here?
The composite z-score was 0.196 and -0.47.

For `O=C1C[C@]2(c3ccc([N+](=O)[O-])cc3)C(=O)N(Cc3ccccc3)c3cc(CO)ccc3[C@H]2N1C1CCCCC1`, which composite z-score is on record?
The composite z-score was -0.262 and 0.344.

For `C=CCN(Cc1ccccc1)C(=O)C(c1cccs1)N(C(=O)/C=C\C(=O)O)c1c(Cl)cccc1CO` (centres undefined), which composite z-score is on record?
Its composite z-score is -0.153 and 0.103.

With `CCOC(=O)c1ccc(NC(=O)O[C@H]2[C@H](OC(=O)Nc3ccccc3)[C@@H](OC(=O)Nc3ccccc3)[C@@H](OC)O[C@@H]2CO)cc1` as the compound, how does the composite z-score read?
Its composite z-score is 1.32 and 0.386.

With `C=C(C)C(=O)OC[C@@H]1CN2[C@@H](CC[C@@H](C)[C@@H]2c2ccc(Br)cc2)C(=O)O1` as the compound, how does the composite z-score read?
Its composite z-score is -0.259.

With `CC(CO)N1C(=O)[C@@H]2C3C(=O)OCCC=C[C@H]3OC23C=CCN(Cn2nnc4ccccc42)C(=O)[C@@H]13` (some centres undefined) as the compound, how does the composite z-score read?
The composite z-score was -0.0103 and -0.142.

For `O=C(NN=C1C[C@@H](O)[C@@H](O)[C@@H]2[C@@H]3C(=O)N(Cc4ccc5c(c4)OCO5)C(=O)[C@@H]3CC[C@H]12)OCc1ccccc1`, which composite z-score is on record?
The composite z-score was -0.363.

For `COC(=O)[C@@]1(Cc2ccc(OC)cc2)[C@H]2c3cc(C(=O)N(C)C)n(Cc4ccc(O)c(OC)c4)c3C[C@H]2CN1C(=O)c1ccccc1`, which composite z-score is on record?
Its composite z-score is 0.231 and 1.94.

Which composite z-score does the source give for `O=C1NC(=O)C2C1C=CC(C(O)c1ccc([N+](=O)[O-])cc1)N2Nc1ccc(Cl)cc1Cl` (centres undefined) here?
The composite z-score was 1.94 and 2.12.

Which composite z-score does the source give for `CC(C)=CCCC(C)=CCON=C1C[C@@H](O)[C@@H](O)[C@@H]2[C@@H]3C(=O)N([C@@H](C)c4ccccc4)C(=O)[C@@H]3CC[C@H]12` here?
The composite z-score was -0.44.

With `COC(=O)C1=C(C)N(Cc2ccccc2)C2=C3C(=O)CCC[C@@H]3[C@@](O)(C(=O)OC)C(=O)N2[C@@H]1c1ccccc1` as the compound, how does the composite z-score read?
The composite z-score was -0.424 and 0.0775.

For `CCCC[C@@H]1CN2[C@@H](CC[C@@H](C)[C@@H]2c2ccc(Br)cc2)C(=O)O1`, which composite z-score is on record?
The composite z-score was -0.198 and 0.121.

For `CCN1C(=O)[C@H]2[C@H]3[C@H](O)[C@H](O)CC(=NOC)[C@@H]3CC[C@H]2C1=O`, which composite z-score is on record?
The composite z-score was -0.122.

With `CC(C)OC(=O)C=C1C[C@@H](c2cccc(C(F)(F)F)c2)O[C@@H](c2cccc(C(F)(F)F)c2)O1` as the compound, how does the composite z-score read?
Its composite z-score is 0.509 and 0.655.

Which composite z-score does the source give for `CC(C)=NO[C@@H](C)c1cc(-c2c(C)cc(C)cc2C)no1` here?
The composite z-score was -0.242.

With `C=CCN(C(=O)C1N(CCOCCO)C(=O)C2C(C(=O)O)C3C=CC21O3)c1ccc(OC)cc1` (centres undefined) as the compound, how does the composite z-score read?
Its composite z-score is 0.406 and 0.669.

Which composite z-score does the source give for `C=CCN(C(=O)C(c1cccs1)N(CCOCCO)C(=O)/C=C\C(=O)O)c1ccc(OC)cc1` (centres undefined) here?
Its composite z-score is -0.636 and 0.146.

With `C=CCN(Cc1ccccc1)C(=O)C(c1cccs1)N(C(=O)/C=C\C(=O)O)c1ccc(CCO)cc1` (centres undefined) as the compound, how does the composite z-score read?
Its composite z-score is -0.4 and -0.118.
